High-throughput results deposited in PubChem by several laboratories.
PLCb3 inh – human PLC-beta3 inhibitors, primary screen, biochemical, fluorescence; 1-phosphatidylinositol 4,5-bisphosphate phosphodiesterase beta-3 (Homo sapiens), Q01970; 0.18% of 370,000 active; AID 720704, 2013; inhibition, % at 12.2 µM; Purified PLC-beta3, fluorogenic substrate; in the data active = inhibition above about 11%
NPR1 activator – GC-A stimulated cGMP production enhancers – HEK293 GC-A cells, cGMP TR-FRET, EC30 ANP, primary screen | Atrial natriuretic peptide receptor 1 (Homo sapiens), P16066 | 0% at EC30 ANP, 100% saturating ANP | activation, % at 10 µM | 0.14% of 370,000 active | AID 1671463, 2021; in the data active = activation above about 40%
PLC-gamma1 inh – PLC-gamma1 enzyme inhibitors, primary screen, biochemical, fluorescence, purified enzyme; 1-phosphatidylinositol 4,5-bisphosphate phosphodiesterase gamma-1 (Homo sapiens), P19174; fluorogenic substrate; inhibition, % at 12.2 µM; 0.84% of 370,000 active; AID 720700, 2013
GC-B act – human GC-B receptor activators, primary screen, HEK293 GC-B cells, cGMP TR-FRET, EC30 CNP; 0% at EC30 CNP, 100% saturating CNP; activation, % at 10 µM; Atrial natriuretic peptide receptor 2 (Homo sapiens), P20594; 0.11% of 370,000 active;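 active = activation at 10 µM reaching about 35% in either raw or pattern-adjusted values, limit read from the data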
PLCg1 ctr – PLC-gamma1 enzyme inhibitors, counter-screen for PLC-beta3 inhibitor project, biochemical, fluorescence; shares compounds with PLC-gamma1 inh; 3.1% of 3,300 active; inhibition, % at 12.3 µM; purified PLC-gamma1, fluorogenic substrate
PLCb3 confirm – PLC-beta3 inhibitor confirmation, biochemical, fluorescence, purified enzyme; shares compounds with PLC-gamma1 inh; fluorogenic substrate fluorescence; inhibition, % at 12.3 µM; 1% of 3,300 active; in the data active = inhibition above about 11%
Large screens that a line does not name were inactive (follow-up assays come after a bar, where shown). This is a sample that favours compounds with a hit; in the whole collection about 1.2% have one here. Cut-off read from the data, not from the text of the source, unless noted: active = inhibition above about 9.5%; inactive = the rest.

NS(=O)(=O)c1ccc(N/N=C/c2ccc(O)c(O)c2O)c([N+](=O)[O-])c1	PLC-gamma1 inh 12 | PLCg1 ctr inactive | PLCb3 confirm inactive
CCOC(=O)/C(C#N)=C1/C=CN(c2ccc(C)cc2)C=N1	PLCb3 inh 12, PLC-gamma1 inh 13 | PLCg1 ctr inactive | PLCb3 confirm inactive
CCc1c(N)nc(N)nc1Nc1ccccc1Cl	PLCb3 inh 11.5, PLC-gamma1 inh 11.2 | PLCg1 ctr inactive | PLCb3 confirm inactive
CN(Cc1ccccc1)S(=O)(=O)c1ccc2c(c1)OCCO2	none
CO[C@H]1CN(C)C(=O)c2ccc(NC(=O)c3ccc4c(c3)OCO4)cc2OC[C@H](C)N(CC2CC2)C[C@@H]1C	none
CCC(C(=O)NC1CCCC1)N(Cc1ccco1)C(=O)Cn1nnc(-c2ccc(C)cc2)n1 (stereo not drawn)	none
CNc1c(NS(=O)(=O)c2ccc(OC)c(Cl)c2)c(=O)oc2ccccc12	PLC-gamma1 inh 11 | PLCg1 ctr inactive | PLCb3 confirm inactive
CN(C)S(=O)(=O)c1cc([N+](=O)[O-])ccc1N1CCCCCC1	PLC-gamma1 inh 10 | PLCg1 ctr inactive | PLCb3 confirm inactive
Cn1c(=O)c2cc(S(=O)(=O)NC(Cc3ccccc3)C(=O)NCc3ccco3)ccc2n(C)c1=O (stereo not drawn)	PLC-gamma1 inh 75 | PLCg1 ctr inactive | PLCb3 confirm inactive
Cc1c(C(=O)O)sc(S(=O)(=O)N2CCN(C(=O)CC(C)c3ccccc3)CC2)c1C(=O)O (stereo not drawn)	none
COc1ccc(C(c2nnnn2-c2ccc(OC)cc2)N2CCN(C/C=C/c3ccccc3)CC2)cc1 (stereo not drawn)	none
COc1ccc(/C=N/NC(=O)C(C)n2cnc3ccccc3c2=O)cc1OC (stereo not drawn)	none
O=C(CSc1ncn[nH]1)Nc1ccc2c(c1)CCC2	PLCb3 inh 13 | PLCg1 ctr inactive | PLCb3 confirm inactive
NC(=O)CC(NC(=O)Cc1cccc2ccccc12)c1ccc(N2CCCCCC2)c([N+](=O)[O-])c1 (stereo not drawn)	PLCb3 inh 13, PLC-gamma1 inh 14 | PLCg1 ctr 10 | PLCb3 confirm inactive
CCOC(=O)CSc1nnnn1-c1cc(OC)c(Cl)cc1OC	PLC-gamma1 inh 9.8 | PLCg1 ctr inactive | PLCb3 confirm inactive
COc1cc(N)c(Cl)cc1C(=O)NC1CCN(CCCOc2ccc(F)cc2)CC1OC (stereo not drawn)	PLC-gamma1 inh 11 | PLCg1 ctr inactive | PLCb3 confirm inactive
Cc1ccccc1NC(=O)C(C)Sc1nnc(CN2CCCC2)n1Cc1ccccc1 (stereo not drawn)	PLC-gamma1 inh 10 | PLCg1 ctr inactive | PLCb3 confirm inactive
COc1ccc(OC)c(NC(=O)CNC(c2ccccc2)c2ccccc2)c1	PLC-gamma1 inh 12.7 | PLCg1 ctr inactive | PLCb3 confirm inactive
CCc1nnc(NC(=O)CCC(=O)N2CCN(CCOc3ccc(C)cc3)CC2)s1	PLCb3 inh 14 | PLCg1 ctr inactive | PLCb3 confirm inactive
Cc1ccc(NC(=O)CN(C)C(=O)CCSc2ccc(F)cc2)cc1	none
COC(=O)c1sc(-c2ccc(Cl)cc2)cc1NC(=O)COCC(=O)O	none
CC(=O)Nc1ccc(S(=O)(=O)NCc2cn3ccsc3n2)cc1	PLCb3 inh 11, PLC-gamma1 inh 11 | PLCg1 ctr inactive | PLCb3 confirm inactive
C[C@H](NC(=O)[C@@H]1CSC2c3ccccc3C(=O)N21)C(=O)NCCc1ccc(F)cc1 (stereo partly drawn)	PLC-gamma1 inh 12.4 | PLCg1 ctr inactive | PLCb3 confirm inactive
CCN(CC)S(=O)(=O)c1ccc(C(C)NCC(=O)Nc2ccccc2C(=O)NC2CC2)cc1 (stereo not drawn)	PLC-gamma1 inh 10.2 | PLCg1 ctr inactive | PLCb3 confirm inactive
COc1cc(C2CC(=O)Oc3cc(O)ccc32)cc(OC)c1OC (stereo not drawn)	none
Cc1ccc(N(CC(=O)NCc2cccnc2)S(C)(=O)=O)cc1C	PLC-gamma1 inh 12 | PLCg1 ctr inactive | PLCb3 confirm inactive
O=C(CCc1ccccc1)Nc1ccccc1[N+](=O)[O-]	none
Cc1ccc(S(=O)(=O)N2O[C@@H](c3ccccc3)C[C@H]2CON2C(C)(C)CCCC2(C)C)cc1	PLCb3 inh 13, PLC-gamma1 inh 11 | PLCg1 ctr inactive | PLCb3 confirm inactive
O=C(O)C1C2C=CC(C3CC23)C1C(=O)O (stereo not drawn)	PLC-gamma1 inh 10 | PLCg1 ctr inactive | PLCb3 confirm inactive
Cc1cc(C)cc(OC(=O)COc2ccccc2C)c1	none
O=C(COC(=O)c1cccc(Br)c1)NCCC1=CCCCC1	none
OCc1ccccc1N=Cc1cccnc1	none
O=C(Cn1cc2c(n1)CCCCC2)NCc1ccccc1	none
COc1ccc2c(c1)OC(=O)CC2c1cc(OC)c(OC)c(OC)c1 (stereo not drawn)	PLC-gamma1 inh 10.8 | PLCg1 ctr inactive | PLCb3 confirm inactive
O=C(Cc1ccc(Cl)cc1)Nc1cccnc1Cl	none
CCOC(=O)Cc1csc(SCC(=O)Nc2cccc(C#N)c2)n1	none
CC(Oc1ccc(Cl)cc1Cl)C(=O)Nc1cccc(O)c1 (stereo not drawn)	none
Nc1ccccc1-c1nc2ccccc2[nH]1	none
CCCC(=O)Nc1ccc(N2CCN(C(=O)c3cc4ccccc4o3)CC2)cc1	PLC-gamma1 inh 11 | PLCg1 ctr inactive | PLCb3 confirm inactive
COc1ccc(C(C)C)cc1-c1cc(C(=O)NCc2cccc(C(F)(F)F)c2)[nH]n1	none
CC(C(=O)Nc1ccc(F)c(F)c1F)N(C)CCOc1ccccc1 (stereo not drawn)	none
CN(Cc1ccccc1F)C(=O)CCCNC(=O)c1ccc(Cl)cc1	PLC-gamma1 inh 11 | PLCg1 ctr inactive | PLCb3 confirm inactive
CCOC(=O)/C(C#N)=C1/C=CN(Cc2ccccc2)C=N1	none
COCCn1nnnc1SCC(=O)NCc1ccc2c(c1)OCO2	none
CCCCC(=O)Nc1ccc(C(=O)N(CC)c2ccccc2C)cc1	none
O=C(COc1ccc(/C=N/NS(=O)(=O)c2ccccc2)cc1)NCc1ccccc1	none
C#CCNC[C@@H]1CSCCS(=O)(=O)N1	none
O=c1c2ccc(Cl)cc2[nH]c(=S)n1CCCN1CCOCC1	PLCb3 inh 12 | PLCg1 ctr inactive | PLCb3 confirm inactive
CCN(CC)CCNC(=O)C1(O)c2cc(Br)ccc2NC(=O)N1c1ccc(Cl)cc1 (stereo not drawn)	PLC-gamma1 inh 12 | PLCg1 ctr inactive | PLCb3 confirm inactive
C[C@H](CO)N1C[C@H](C)[C@@H](CN(C)C(=O)Nc2ccc(C(F)(F)F)cc2)Oc2ccc(NS(=O)(=O)c3ccc(F)cc3)cc2C1=O	none
